# Test results from PubChem BioAssay AID463173 (ICCB-Longwood Screening Facility, Harvard Medical School, 2010).
# The campaign covered roughly 52,000 compounds. About 1,700 (3.3%) were called active. This is one part of a sample in which actives are shown more often than they occur. Unmarked numbers belong to inactive results. No stated cut-off is given here; in the data, active means survival mostly below about 52% (no sharp cut-off); inactive means mostly above about 56%.
# Test system: Wild type
# Assay: growth inhibition of S. aureus wild type versus tarO mutant, primary screen, teichoic acid synthesis inhibitors, RN4220, OD600 (AID 463173)
# Conditions: S. aureus RN4220 wild type/DeltatarO growth, OD600, 18 h, hits give low values, screened at 18.75 µg/mL (by protocol)
row,Compound,survival
1,COc1ccc(CCNC(=O)c2ccc3c(c2)N(Cc2cccc(C)c2)C(=O)c2ccccc2S3(=O)=O)cc1OC,101%
2,CCOc1ccccc1NC(=O)CSc1nc2ccccc2nc1N1CCOCC1,-11% (active)
3,COc1ccc(-c2nc3scc(CCNS(=O)(=O)c4cccs4)n3n2)cc1,1% (active)
4,Cc1cccc(Cn2c(CN3CCC(C(=O)NCCc4ccccc4)CC3)cc3ccccc32)c1,128%
5,COC(=O)c1scc(-c2ccc(C)cc2)c1S(=O)(=O)N1CCN(c2ccc(F)cc2)CC1,-6% (active)
6,COc1ccc(-c2nc(C)c(CCNC(=O)c3ccc(C(F)(F)F)cc3)s2)cc1OC,-4% (active)
7,N#Cc1c(C(F)(F)F)cc(-c2cccs2)nc1SCC(=O)Nc1ccc(Cl)cc1,78%
8,CC(C)(C)OC(=O)N1CCC(c2c(C(=O)NCc3ccccn3)cnn2-c2ccccc2)CC1,73%
9,Cc1ccccc1CNC(=O)Cc1csc2ccccc12,94%
10,CCOC(=O)C(CC)n1nc(C)n2c(cc3occc32)c1=O (stereo not given),120%
11,COc1ccccc1N1CCN(S(=O)(=O)c2c(C)nc3sc(C)c(C)n3c2=O)CC1,85%
12,COc1cccc(C2C(C(=O)Nc3ccc(C)cc3C)=C(C)Nc3c(C(=O)Nc4cccc(C)c4)cnn32)c1OC (stereo not given),78%
13,O=C(CSc1ncc(-c2ccccc2)[nH]1)Nc1cccc(Br)c1,13%
14,CC1=C(c2ccc(C)c(C)c2)S(=O)(=O)N=C1N1CCC(C(=O)NCCc2ccc(Cl)cc2)CC1,132%
15,COc1ccccc1N1CCN(C(=O)c2ccc(CS(=O)c3ccccc3C)o2)CC1 (stereo not given),75%
16,CCOC(=O)c1nc(Nc2cccc(C)c2)c2ccccc2n1,83%
17,CCCCCn1c(-c2cccc(C)c2)nc2ccccc21,11% (active)
18,Cc1ccc(Nc2c(-c3ccc(C)s3)nc3ncccn23)cc1,43%
19,N#Cc1c(NC(=O)c2ccco2)sc2c1CCCC2,104%
20,NCc1ccc2[nH]c(=O)[nH]c2c1,104%
21,O=C(Nc1nnc(C2CCCC2)s1)C1CC1,105%
22,O=C(NCc1ccc2c(c1)OCO2)C1CCN(c2ccc(S(=O)(=O)N3CCCC3)cc2)CC1,101%
23,O=C(c1noc2c1CCCCC2)N1CCN(c2cccc(C(F)(F)F)c2)CC1,-3% (active)
24,COc1ccccc1NC(=O)c1cnc(SCC(=O)N2CCOCC2)n(C)c1=O,77%
25,C#CCn1c(/C=C/c2ccc(Cl)cc2)nc2ccccc21,23% (active)

row,Compound,survival
1,COc1ccc2c(c1)c1c(c(=O)n(Cc3ccccc3)c(=O)n1Cc1ccccc1)n2C,-3% (active)
2,COc1ccc(NC(=O)CSc2nc3ccccc3n2CC(=O)NCc2ccc(F)cc2)cc1,-6% (active)
3,CCc1ccc2oc(C(=O)NCCc3ccc(OC)c(OC)c3)cc(=O)c2c1,83%
4,CCOc1ccc(N2C(=O)c3n[nH]c(-c4cccs4)c3C2c2cccc(F)c2)cc1 (stereo not given),60%
5,Cc1ccc2c(c1)-c1ncc(C(=O)c3ccccc3O)cc1CO2,-7% (active)
6,CC1CN(C(=O)CCC(=O)NCc2ccccc2)c2cc(Cl)ccc2O1 (stereo not given),92%
7,CCc1ccc(OCCCn2c(-c3ccc(Cl)cc3)nc3ccccc3c2=O)cc1,52%
8,CCc1cccc(NC(=O)Cn2c(C(=O)OC)cc3occc32)c1,83%
9,Cc1ccc(CNC(=O)CSc2c(C(C)C)cnc3c2c(=O)n(C)c(=O)n3C)cc1,58%
10,Cc1cc2c(cc1S(=O)(=O)CCC(=O)N1CCCCC1C)OCC(=O)N2 (stereo not given),85%
11,Cc1ccccc1OCCCCn1c(C2CC(=O)N(c3ccccc3Cl)C2)nc2ccccc21 (stereo not given),59%
12,COc1ccc(CCNc2nc3c(-c4cccc(C(F)(F)F)c4)nnn3c3ccccc23)cc1OC,83%
13,O=C(Nc1ccc(F)cc1)Nc1csc2c1CCCC2,12%
14,CC(NC(=O)c1ccc(CSc2nc3ccncc3n2Cc2ccc(F)cc2)cc1)c1ccccc1 (stereo not given),92%
15,CCOC(=O)c1c(S(=O)(=O)NCC(=O)N2CCN(c3ccccc3)CC2)c(C)n(C)c1C,112%
16,CCOC(=O)c1c(C)n(-c2ccccc2)c2ccc(OC(=O)c3cccc(C)c3)cc12,50%
17,COc1ccc(Br)cc1[C@@H]1Nc2ccc(C(=O)O)cc2[C@@H]2C=CC[C@@H]21,65%
18,Cc1ccc(C)c(N2CCN(S(=O)(=O)c3cc(-c4cc(C)no4)ccc3C)CC2)c1,73%
19,COc1ccc(C2c3c(-c4ccccc4O)n[nH]c3C(=O)N2Cc2ccco2)cc1 (stereo not given),10% (active)
20,CCOC(=O)c1nc(Nc2ccc(OC)cc2)c2ccccc2n1,143%
21,CCOC(=O)c1cccc(NC(=O)CCSCCc2ccccn2)c1,68%
22,CCc1ccc(CNC(=O)CCn2nc(C)c3c(C)n(-c4ccccc4)nc3c2=O)cc1,65%
23,Cc1nn(C(=O)c2ccccc2F)c(C)c1S(=O)(=O)N1CCOCC1,66%
24,O=C(COCc1cc(-c2cccs2)on1)Nc1ccc(OC(F)(F)F)cc1,124%
25,O=C(NCc1cccs1)c1nn(-c2ccccc2Cl)nc1CO,116%

row,Compound,survival
1,Cc1ccc(N2CC(NC(=O)Cc3cccs3)CC2=O)cc1 (stereo not given),0% (active)
2,O=C(COCc1cc(-c2cccs2)on1)Nc1cccc(Cl)c1Cl,59%
3,COc1ccc(C(=O)Nc2ccc(-c3nnc4n3CCCCC4)cc2)cc1,-3% (active)
4,COCCCNC(=O)CCCCn1c(=O)c2ccccc2n(CC(=O)Nc2ccc(C)cc2C)c1=O,82%
5,CCC(=O)N1CCc2cc(S(=O)(=O)NCCC(=O)Nc3cc(C)ccc3OC)ccc21,117%
6,COc1ccc(CCNC(=O)C(=O)NCC(c2ccc3c(c2)OCO3)N2CCOCC2)cc1 (stereo not given),0% (active)
7,COc1ccc(CCC(=O)NCc2nc3cccnc3n2Cc2cccc(OC)c2)cc1,73%
8,CCc1ccc(NC(=O)Cn2ncc3c(C)n(Cc4cccc(Cl)c4)c(C)c3c2=O)cc1,86%
9,CCOc1ccccc1CNCCNC(=O)c1nonc1N,128%
10,CCc1ccc(OC(C)C(=O)N2CCC(c3nc4ccccc4s3)CC2)cc1 (stereo not given),35%
11,Cc1ccccc1N(C)S(=O)(=O)c1nnc(NC(=O)c2ccccc2F)s1,33%
12,CCc1cnc2c(c1SCC(=O)NCc1ccc(C)cc1)c(=O)n(C)c(=O)n2C,67%
13,CCCCn1c(COc2cccc(OC)c2)nc2ccccc21,88%
14,O=C(CSc1nc2c([nH]c3ccccc32)c(=O)n1-c1ccccc1)N1CCCc2ccccc21,128%
15,COc1cc2ccccc2cc1C(=O)Nc1ccc2oc(-c3ccc(Cl)cc3)nc2c1,91%
16,CCCCS(=O)(=O)c1oc(-c2cccs2)nc1S(=O)(=O)c1ccc(F)cc1,82%
17,O=C(Cc1ccc(Cl)cc1)NC1CC(=O)N(c2ccc3c(c2)OCCO3)C1 (stereo not given),58%
18,Cc1ccc2nc(/C(C#N)=C/c3ccc(-c4ccc(F)cc4F)o3)[nH]c2c1,26%
19,COc1ccc(C(=O)Nc2cccc(-c3cn4ccsc4n3)c2)cc1OC,76%
20,Cc1ccc2oc(=O)n(CCNC(=O)Nc3ccc(Cl)cc3)c2c1,79%
21,Cc1nn2c(C)c(C(=O)NCCc3ccccc3)cnc2c1-c1ccccc1,55%
22,CCC(=O)N(CCC(c1ccccc1)c1ccc2c(c1)OCO2)Cc1ccc(OC(C)C)cc1 (stereo not given),1% (active)
23,COc1ccc(Cl)cc1NC(=O)CSc1nc2ccccc2nc1N1CCCCC1,-9% (active)
24,O=C(Nc1nnc(S(=O)(=O)N2CCCc3ccccc32)s1)c1cccc(Cl)c1,6% (active)
25,CCOc1cc(Cl)c(S(=O)(=O)n2ccnc2)cc1Cl,74%

row,Compound,survival
1,CCCN1C(=O)c2[nH]nc(-c3ccccc3O)c2C1c1cccc(OCc2ccccc2)c1 (stereo not given),42%
2,O=C(NCCn1cc(SCc2ccc(C(F)(F)F)cc2)c2ccccc21)c1ccccc1F,35%
3,Nc1ccc(-c2ccc(N)cc2C(F)(F)F)c(C(F)(F)F)c1,117%
4,CCCn1cnc2cc(NCc3ccccc3OCC)ccc21,61%
5,COc1cc(C2NC(=O)c3c(sc4c3CCN(C)C4)N2)ccc1OC(=O)c1ccccc1 (stereo not given),80%
6,Cc1ccccc1CNC(=O)c1ccc(Cn2c(SCc3cccc(F)c3)nc3cccnc32)cc1,70%
7,O=C(NCCCN1CCCCC1)c1cc(Sc2ccc(Cl)cc2)nc2ccccc12,-1% (active)
8,Cc1cc(C)cc(NC(=O)CN2C(=O)COc3ccc(S(=O)(=O)Nc4ccccc4)cc32)c1,98%
9,Cc1cc(C)c(NC(=O)Cn2c(=O)n(CCCCC(=O)NCc3ccccc3Cl)c(=O)c3ccccc32)c(C)c1,106%
10,Cc1nc2ccccn2c(=O)c1NC(=O)c1ccccc1Cl,129%
11,CCc1ccc2nc(N(CCN(CC)CC)C(=O)c3ccco3)sc2c1,53%
12,O=C(Cn1c(-c2cccs2)cc2ccccc21)NCc1ccccc1Br,120%
13,Cc1ccc(C)c(N2CCN(C(=O)Cn3ncc4c(=O)oc5ccccc5c43)CC2)c1,71%
14,Cc1ccsc1CCN1C(=O)N(c2ccc(F)cc2)C(=O)C1CC(=O)Nc1ccccc1 (stereo not given),72%
15,Cc1ccc(CNC(=O)c2c[nH]n3c(=O)c(Cc4ccc(Cl)cc4)c(C)nc23)cc1,-14% (active)
16,CC1(CCC(=O)O)NNC(=S)NN1,101%
17,Cc1cc(C)n(C(=O)CNc2ccccc2Cl)n1,103%
18,O=C(NCc1cccc(F)c1)c1ccc(NC(=O)c2nsc3ccccc23)cc1,-4% (active)
19,Cc1ccccc1C(=O)Nc1cccc(C(=O)OCc2cc(=O)n3c(C)csc3n2)c1,76%
20,O=C(Nc1ccccc1)N(Cc1c[nH]c2ccccc12)C1CCCCCC1,48%
21,CCOC(=O)c1cccc(NS(=O)(=O)c2cc(Br)cc3c2N(C(=O)C2CC2)CC3)c1,151%
22,CCN1CCN(c2cc(C)c3cc(NC(=O)c4ccc(OC)c(OC)c4)ccc3n2)CC1,65%
23,Cc1c(Cl)cccc1NC(=O)CCOc1ccccc1,145%
24,COc1ccc2ncc3c(-c4ccccc4)nn(-c4ccc(C)c(C)c4)c3c2c1,0% (active)
25,Cc1ccc(Cn2c(CNS(=O)(=O)c3ccc(Cl)s3)nc3cccnc32)cc1,136%
